The full data set covers some 8,800 targets. This sample favours those with a hit. About 0.5% of all pairs of compound and target were hits.
What was measured:
Assay in all cases: log2 fold change, soluble protein after heating vs DMSO (PISA); higher = thermal stabilisation; K562 lysate, 10 uM; active = over 0.2 and 3.5 SD of the protein, either way, in both replicates (recomputed)
[1] = compound: Cc1cn(-c2cc(NC(=O)c3ccc(C)c(Nc4nccc(-c5cccnc5)n4)c3)cc(C(F)(F)F)c2)cn1 [nilotinib]
How it was run: (§1)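 K562 pellets were dounce-homogenised in PBS pH 7.4 containing 1 mM MgCl2, and the crude extract, at 1 mg/mL protein, was exposed to 10 μM compound for 30 min. Aliquots were heated for 3 min across 48°C-58°C, pooled, brought to 0.5% NP-40 at 4°C and spun at 21,000xg for 90 min, with the supernatant taken as soluble protein. TMTpro 16plex LC-MS/MS with equalised channel sums quantified that protein. Values are log-two fold changes in thermal stability relative to solvent controls, taken from duplicates.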

[2] = compound: Cc1nc(Nc2n[nH]c3c2CN(C(=O)N[C@H](CN(C)C)c2ccccc2)C3(C)C)c2sccc2n1
How it was run: as §1

[3] = compound: Cc1nc(Nc2ncc(C(=O)Nc3c(C)cccc3Cl)s2)cc(N2CCN(CCO)CC2)n1 [dasatinib]
How it was run: as §1

[4] = compound: Cc1ncc(-c2ccnc(Nc3ccc(S(C)(=O)=O)cc3)n2)n1C(C)C
How it was run: as §1

[5] = compound: Cn1cc(-c2ccc3c(c2)CCN3C(=O)Cc2cccc(C(F)(F)F)c2)c2c(N)ncnc21
How it was run: as §1

[6] = compound: Cn1cncc1[C@@](N)(c1ccc(Cl)cc1)c1ccc2c(c1)c(-c1cccc(Cl)c1)cc(=O)n2C [tipifarnib]
How it was run: as §1

[7] = compound: NC(=O)c1cnc(N[C@@H]2CCCC[C@@H]2N)nc1Nc1cccc(-n2nccn2)c1
How it was run: as §1

[8] = compound: Cn1cc(CNCC2CCN(c3ncc(C(=O)NO)cn3)CC2)c2ccccc21 [quisinostat]
How it was run: as §1

[9] = compound: NC(=O)Nc1cc(-c2cccc(F)c2)sc1C(=O)N[C@H]1CCCNC1
How it was run: as §1

[10] = compound: NC1(c2ccc(-c3nc4ccn5c(=O)[nH]nc5c4cc3-c3ccccc3)cc2)CCC1
How it was run: as §1

Measured: log2 fold change

PPP1R14C (UniProt Q8TAE6)
Chain of UniProt Q8TAE6 (Q8TAE6 whole entry, looked up): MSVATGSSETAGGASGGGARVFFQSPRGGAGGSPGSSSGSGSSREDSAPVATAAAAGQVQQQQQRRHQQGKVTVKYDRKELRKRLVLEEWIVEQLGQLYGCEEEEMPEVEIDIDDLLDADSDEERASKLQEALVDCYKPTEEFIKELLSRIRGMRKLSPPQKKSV
inactive: [1] 0.075 | [2] -0.003 | [3] 0.105 | [4] -0.043 | [5] -0.173 | [6] 0.073 | [7] -0.184

PYGO2 (UniProt Q9BRQ0)
Chain of UniProt Q9BRQ0 (Q9BRQ0 whole entry, looked up): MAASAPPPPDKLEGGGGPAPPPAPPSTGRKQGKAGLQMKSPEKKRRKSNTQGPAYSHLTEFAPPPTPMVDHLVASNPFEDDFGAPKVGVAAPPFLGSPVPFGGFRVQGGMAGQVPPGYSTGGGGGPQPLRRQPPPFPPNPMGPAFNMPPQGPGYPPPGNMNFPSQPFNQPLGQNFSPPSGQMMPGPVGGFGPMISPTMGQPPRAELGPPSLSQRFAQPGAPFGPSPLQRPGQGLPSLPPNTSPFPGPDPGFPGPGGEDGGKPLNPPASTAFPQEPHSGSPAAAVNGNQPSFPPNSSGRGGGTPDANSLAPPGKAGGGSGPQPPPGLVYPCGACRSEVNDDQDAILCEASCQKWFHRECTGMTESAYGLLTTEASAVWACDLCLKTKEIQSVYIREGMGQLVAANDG
inactive: [1] 0.01 | [2] 0.044 | [3] -0.028 | [4] 0.063 | [5] 0.004 | [8] 0.016 | [6] -0.02 | [9] -0.015 | [10] 0.029

POLR2M (UniProt Q6EEV4)
Chain of UniProt Q6EEV4 (Q6EEV4 whole entry, looked up): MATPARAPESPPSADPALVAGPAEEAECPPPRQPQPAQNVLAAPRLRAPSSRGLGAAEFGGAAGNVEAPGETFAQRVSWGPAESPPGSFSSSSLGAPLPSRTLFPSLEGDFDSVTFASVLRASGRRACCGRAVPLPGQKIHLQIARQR
inactive: [3] 0.02 | [5] -0.2 | [8] 0.011 | [9] 0.032 | [7] -0.015 | [10] 0.076

POLR2F (UniProt U3KPV3)
inactive: [3] -0.024 | [5] 0.038
